Experimental findings from PubChem BioAssay (NCATS) are described below.

Assay [1] addresses Lysosomal acid glucosylceramidase (Homo sapiens) (UniProt P04062). The experiment in a line: Glucocerebrosidase-p2 (AID 348; in the data active = potency below about 10 µM; note: potency is the fitted concentration of half-maximal effect). The conditions noted are these: purified GBA, blue fluorogenic substrate, 40 min. Summed up: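 Normal human glucocerebrosidase (0.2 nM) with blue fluorogenic substrate (80 uM final) in citrate/phosphate pH 5.9 with 10mM sodium taurocholate, 0.01% tween-20; 40 min RT, NaOH/glycine stop; fluorescence Ex 365/Em 440; AC50 from a titration from 0.6 nM upwards.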

Assay [2] in a line: AP1 Signaling Pathway (AID 357).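 Note: ME-180 reporter cells stimulated with EGF at its EC50 level; % is set by controls: 0 for no effect and ±100 for the full control effect.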 The conditions noted are these: ME-180 AP-1-bla reporter, EGF-induced, beta-lactamase ratio, 5 h; at 7.69 µM (top of the series) unless noted. Summed up:
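A ratiometric CCF4 readout (405 nm excitation; 460 and 530 nm emission) quantified AP-1-driven beta-lactamase in ME-180 cells after 5 h with compound and EC50 EGF; AC50 values were derived for activators and inhibitors.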

The target of assay [3] is Cytochrome P450 1A2 (Homo sapiens) (UniProt P05177). The experiment in a line: p450-cyp1a2 (AID 410; calls by dose curve; note: potency is the fitted concentration of half-maximal effect;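 for activity change, negative = inhibition: -100% = full effect of reference inhibitor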). Conditions: recombinant CYP1A2, luciferin-ME demethylation, luminescence; series mostly up to 11.4 µM. Summed up:
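Read-out is luminescence from luciferin produced by CYP1A2 demethylation of Luciferin-ME (100uM, at Km). Detection reagent stopped the 60 min NADPH-dependent reaction; signals were normalized to 57 uM furafylline.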

Assay [4] is described as follows: NFAT Signaling Pathway (AID 444).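 Note: carbachol stimulus at about its EC50 of 1 µM final; % is set by controls: 0 for no effect and ±100 for the full control effect.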 The conditions noted are these: Jurkat NFAT-bla M1, carbachol, beta-lactamase ratio, 5 h; at 7.69 µM (top of the series) unless noted. An outline of the steps:
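Jurkat cells with NFAT-driven β-lactamase reporter and co-expressed M1 receptor, stimulated with carbachol (final 1 uM, ~EC50), compound titration, 5 h at 37 °C. CCF4 loaded 1 h at RT; 460/530 nm ratio gave %activity and AC50.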

Assay [5] deals with Glucocorticoid receptor (Homo sapiens) (UniProt P04150). The experiment in a line: GR-GFP Redistribution (AID 450;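 active = compounds whose dose series gives a full or clear partial fitted curve of increased nuclear translocation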; note: potency is the fitted concentration of half-maximal effect). The conditions noted are these: U2OS GR-GFP nuclear translocation, laser cytometry, 2 h.
Chain of Glucocorticoid receptor (Homo sapiens) (P04150 whole entry, looked up): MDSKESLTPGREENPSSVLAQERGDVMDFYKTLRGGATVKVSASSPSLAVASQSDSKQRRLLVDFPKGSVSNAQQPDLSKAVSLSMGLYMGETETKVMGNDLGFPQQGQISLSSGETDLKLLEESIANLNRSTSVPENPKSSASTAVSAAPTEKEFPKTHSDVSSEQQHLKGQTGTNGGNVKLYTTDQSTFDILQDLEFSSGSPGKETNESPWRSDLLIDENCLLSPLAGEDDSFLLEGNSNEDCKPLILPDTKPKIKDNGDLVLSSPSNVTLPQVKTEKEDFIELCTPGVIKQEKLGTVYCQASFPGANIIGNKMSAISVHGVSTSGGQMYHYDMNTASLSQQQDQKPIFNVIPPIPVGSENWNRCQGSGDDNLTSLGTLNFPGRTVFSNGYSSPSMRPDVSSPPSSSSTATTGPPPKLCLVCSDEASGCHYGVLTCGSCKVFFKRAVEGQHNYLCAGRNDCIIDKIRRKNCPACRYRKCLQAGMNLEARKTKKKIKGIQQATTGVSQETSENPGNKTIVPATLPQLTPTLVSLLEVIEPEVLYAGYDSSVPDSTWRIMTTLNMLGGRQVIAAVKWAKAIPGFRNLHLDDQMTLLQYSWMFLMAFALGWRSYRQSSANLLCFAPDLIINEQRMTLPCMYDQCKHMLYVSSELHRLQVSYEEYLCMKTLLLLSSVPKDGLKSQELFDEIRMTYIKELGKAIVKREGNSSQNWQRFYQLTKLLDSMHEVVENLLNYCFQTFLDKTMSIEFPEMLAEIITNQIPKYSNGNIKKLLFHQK
The target is the same in assay [6]. Put plainly: GR-EFC Redistribution (AID 451; calls by dose curve; note: potency is the fitted concentration of half-maximal effect). The conditions noted are these: CHO-K1 GR-EFC translocation, beta-gal luminescence, 2 h. Summed up:
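CHO-K1 cells expressing nuclear EA and GR-ED fragments of b-gal; compounds titrated up to 46 uM final, 2 h at 37 C. GR nuclear translocation read as complemented b-gal luminescence after 1 h RT detection.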

In assay [7] the target is Mitogen-activated protein kinase 10 (Mus musculus) (UniProt Q61831). Put plainly: JNK3 AlphaScreen Assay (AID 530).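 Note: kinase came from lysate of stimulated human HepG2 cells; signal reports phosphorylation of biotinylated GST-cJun 1-79 at Ser73 with 10 µM ATP; % is set by controls: 0 for no effect and ±100 for the full control effect.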 The conditions noted are these: JNK3 lysate, c-Jun phosphorylation; series mostly up to 57.1 µM. Summed up: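 HepG2 lysate (IL-1b/TNFa pre-activated) + biotin-GST-cJun 1-79 + anti-pSer73 cJun; cpd titration, 15 min RT; ATP 10 uM start; Tris pH 7.6, MgCl2, DTT, vanadate; beads in EDTA buffer; AlphaScreen.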

Assay [8] has as its target 3',5'-cyclic-AMP phosphodiesterase 4B (Homo sapiens) (UniProt Q07343). Put plainly: qHTS Assay for Inhibitors of PDE-IV (AID 607; active = well fitted activation curve with a large enough effect in the main read-out, with a control signal flat, not every such curve was filed as active; note: % of control where 0% means no effect). Conditions: HEK293 ACTOne CNG channel cells, membrane potential fluorescence; series mostly up to 22.9 µM. An outline of the steps:
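HEK293 ACTOne cells with CNG channel (1000/well), endogenous PDE4; membrane potential dye, compounds up to 22.9 uM final. Fluorescence Ex 535/Em 590; RO 20-1724 (100 uM final) as reference.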

Assay [9] can be described thus: Stat Signaling Pathway (AID 446).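 Note: ME-180 cervical cancer cells given 40 pM IL-6 alongside compound; SIE-controlled beta-lactamase reporter measured as 460/530 nm FRET emission ratio; % is set by controls: 0 for no effect and ±100 for the full control effect.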 The conditions noted are these: ME-180 SIE beta-lactamase reporter, IL-6 stimulated, 5 h; at 7.69 µM (top of the series) unless noted. An outline of the steps: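 Normalization used AC90 stimulation (300 pM IL-6) and AC90 inhibition (125 nM pan-JAK inhibitor at 40 pM IL-6). The underlying signal is SIE-driven beta-lactamase in ME-180 cells after 5 h IL-6 exposure with compound.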

Assay [10] deals with Cytochrome P450 2D6 (Homo sapiens) (UniProt P10635). The experiment in a line: qHTS Assay for Inhibitors and Substrates of Cytochrome P450 2D6 (AID 891; active = well fitted curve in the direction sought with a large enough effect; an effect the other way counts as inactive or inconclusive; note: nearly all actives have a fitted effect of over 60% in size; note: potency is the fitted concentration of half-maximal effect). Conditions: recombinant CYP2D6, luciferin-ME EGE luminescence; series mostly up to 11.4 µM. Summed up: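 Luminescent read-out of luciferin formed by 5 nM human CYP2D6 demethylating 30 uM Luciferin-ME EGE (Km level) over 60 min at room temperature after NADPH regeneration addition. Data normalized to full inhibition by 1.43 uM quinidine.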
Chain of Cytochrome P450 2D6 (Homo sapiens) (P10635 whole entry, looked up): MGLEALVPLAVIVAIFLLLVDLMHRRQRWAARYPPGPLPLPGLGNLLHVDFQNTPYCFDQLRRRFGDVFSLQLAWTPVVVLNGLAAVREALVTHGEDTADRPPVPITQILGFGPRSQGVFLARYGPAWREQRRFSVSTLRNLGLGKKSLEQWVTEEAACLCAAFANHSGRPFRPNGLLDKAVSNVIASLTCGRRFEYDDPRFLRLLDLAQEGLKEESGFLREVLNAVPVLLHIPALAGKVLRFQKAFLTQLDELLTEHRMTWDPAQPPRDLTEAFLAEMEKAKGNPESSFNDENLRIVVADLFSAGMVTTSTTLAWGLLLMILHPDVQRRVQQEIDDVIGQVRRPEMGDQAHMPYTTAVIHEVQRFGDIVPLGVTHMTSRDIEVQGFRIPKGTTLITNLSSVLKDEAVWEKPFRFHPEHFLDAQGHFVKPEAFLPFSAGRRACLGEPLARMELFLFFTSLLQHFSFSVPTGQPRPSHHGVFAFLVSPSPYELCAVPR

The target in assay [11] is Cytochrome P450 2C9 (Homo sapiens) (UniProt P11712). The experiment in a line: qHTS Assay for Inhibitors and Substrates of Cytochrome P450 2C9 (AID 883; active = well fitted curve in the direction sought with a large enough effect; an effect the other way counts as inactive or inconclusive; note: potency is the fitted concentration of half-maximal effect; nearly all actives have a fitted effect of over 60% in size). The conditions noted are these: recombinant CYP2C9, luciferin-H luminescence, 60 min; series mostly up to 57.1 µM. Summed up:
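Signal: luciferase luminescence reporting luciferin produced by CYP2C9. Conditions: 10nM enzyme, Luciferin-H 100uM at KM, 25mM KPO4, 37C, 60 min NADPH-driven reaction. Reference: 57uM sulphaphenazole as 100% inhibition.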
A general note: In qHTS, concentration-response curves come from the screen itself.

For assay [12], the target named is Cytochrome P450 3A4 (Homo sapiens) (UniProt P08684). The experiment in a line: qHTS Assay for Activators of Cytochrome P450 3A4 (AID 885; active = well fitted curve in the direction sought with a large enough effect; an effect the other way counts as inactive or inconclusive; note: nearly all actives have a fitted effect of over 65% in size). Conditions: recombinant CYP3A4, Luciferin-PPXE luminescence, 60 min; series mostly up to 57.1 µM. Summed up: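 Human CYP3A4 dealkylates Luciferin-PPXE to luciferin, which luciferase detection converts to light. Substrate was at its KM (25uM), buffer 200mM KPO4, reaction 60 min at RT.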
Chain of Cytochrome P450 3A4 (Homo sapiens) (P08684 whole entry, looked up): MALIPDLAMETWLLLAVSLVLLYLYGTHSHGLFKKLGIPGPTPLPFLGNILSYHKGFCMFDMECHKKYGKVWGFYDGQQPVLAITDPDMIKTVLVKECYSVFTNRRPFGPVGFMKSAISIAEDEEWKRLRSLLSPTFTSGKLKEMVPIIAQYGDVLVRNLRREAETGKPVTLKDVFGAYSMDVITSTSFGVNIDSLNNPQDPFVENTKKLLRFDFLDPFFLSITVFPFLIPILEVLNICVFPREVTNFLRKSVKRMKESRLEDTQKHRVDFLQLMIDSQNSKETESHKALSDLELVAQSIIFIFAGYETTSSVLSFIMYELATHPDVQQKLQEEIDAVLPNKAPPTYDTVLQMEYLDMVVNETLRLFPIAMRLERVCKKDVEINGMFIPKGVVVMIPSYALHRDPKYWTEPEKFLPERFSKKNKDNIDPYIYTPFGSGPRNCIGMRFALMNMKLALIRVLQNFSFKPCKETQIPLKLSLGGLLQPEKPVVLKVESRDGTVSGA

The target of assay [13] is Cytochrome P450 2C19 (Homo sapiens) (UniProt P33261). The experiment in a line: qHTS Assay for Inhibitors and Substrates of Cytochrome P450 2C19 (AID 899; active = well fitted curve in the direction sought with a large enough effect; an effect the other way counts as inactive or inconclusive; note: potency is the fitted concentration of half-maximal effect; nearly all actives have a fitted effect of over 60% in size). The conditions noted are these: recombinant CYP2C19, luciferin-H EGE luminescence; series mostly up to 11.4 µM. Summed up: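 Signal comes from luciferase acting on luciferin released by CYP2C19-mediated hydroxylation of Luciferin-H EGE, 10uM (KM). Assay mix: 5nM enzyme, 50mM KPO4; 60 min at 37C with NADPH regeneration. Data normalized against 57uM ketoconazole.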
Chain of Cytochrome P450 2C19 (Homo sapiens) (P33261 whole entry, looked up): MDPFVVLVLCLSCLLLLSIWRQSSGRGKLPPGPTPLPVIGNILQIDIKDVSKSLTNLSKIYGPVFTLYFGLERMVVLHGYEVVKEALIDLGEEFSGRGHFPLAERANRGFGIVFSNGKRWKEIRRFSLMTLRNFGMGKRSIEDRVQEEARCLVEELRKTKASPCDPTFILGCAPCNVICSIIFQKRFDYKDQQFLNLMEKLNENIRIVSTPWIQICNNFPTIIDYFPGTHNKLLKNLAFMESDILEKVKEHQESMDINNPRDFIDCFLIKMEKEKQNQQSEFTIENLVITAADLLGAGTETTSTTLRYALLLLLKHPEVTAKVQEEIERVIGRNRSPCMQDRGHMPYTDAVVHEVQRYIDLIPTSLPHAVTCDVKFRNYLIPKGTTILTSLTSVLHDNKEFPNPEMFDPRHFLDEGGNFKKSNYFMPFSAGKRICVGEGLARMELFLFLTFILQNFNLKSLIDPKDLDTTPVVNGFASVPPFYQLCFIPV

Assay [14] is described as follows: qHTS Assay for Identification of Small Molecule Agonists for Hypoxia Response Element Signaling Pathway (AID 914; active = well fitted activation curve with a large enough effect in the signal ratio, with a control signal flat, not every such curve was filed as active; the % refers to the signal ratio; note: % of control where 0% means no effect). Conditions: ME-180 (cervical carcinoma) HRE-bla reporter, beta-lactamase ratio, CoCl2, 17 h; stronger effect = higher value. An outline of the steps: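 HRE-bla ME-180 cells, overnight plating in Opti-MEM with 0.5% dialyzed FBS; cpd titration + EC50 CoCl2, 17 h, 37 degrees Celsius; CCF4 2.5 h RT; 460/530 nm ratio; AC50.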

Values without a mark were called inactive. Records with an inconclusive call do not appear. Active and inactive are the calls of the source. Unless noted, calls come from the whole dose curve; as a rule, active = well fitted curve in either direction with a large enough effect (not every such curve was filed as active); inconclusive = small, poorly fitted or top-dose-only effect, or another doubt; inactive = flat fitted curve, though single readings scatter.

Chain of 3',5'-cyclic-AMP phosphodiesterase 4B (Homo sapiens) (Q07343 whole entry, looked up): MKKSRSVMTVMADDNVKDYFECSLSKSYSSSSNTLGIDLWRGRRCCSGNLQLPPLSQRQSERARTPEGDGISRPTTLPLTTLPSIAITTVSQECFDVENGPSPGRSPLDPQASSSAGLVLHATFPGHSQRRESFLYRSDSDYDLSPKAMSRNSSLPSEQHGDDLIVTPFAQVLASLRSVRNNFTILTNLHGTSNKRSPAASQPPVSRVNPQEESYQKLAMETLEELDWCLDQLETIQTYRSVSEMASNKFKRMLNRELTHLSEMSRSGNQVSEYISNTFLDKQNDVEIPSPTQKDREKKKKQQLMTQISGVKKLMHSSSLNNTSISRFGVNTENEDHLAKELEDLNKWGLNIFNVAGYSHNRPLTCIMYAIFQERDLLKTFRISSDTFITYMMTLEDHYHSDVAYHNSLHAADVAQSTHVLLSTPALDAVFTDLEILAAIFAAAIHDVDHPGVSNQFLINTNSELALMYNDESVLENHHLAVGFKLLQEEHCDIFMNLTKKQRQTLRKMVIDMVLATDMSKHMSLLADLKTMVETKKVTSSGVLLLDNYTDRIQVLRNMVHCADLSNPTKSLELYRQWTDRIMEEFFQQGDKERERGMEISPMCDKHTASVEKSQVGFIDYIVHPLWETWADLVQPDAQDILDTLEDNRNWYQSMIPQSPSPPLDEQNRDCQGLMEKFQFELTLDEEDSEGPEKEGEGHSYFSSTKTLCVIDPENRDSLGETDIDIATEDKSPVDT
Chain of Lysosomal acid glucosylceramidase (Homo sapiens) (P04062 whole entry, looked up): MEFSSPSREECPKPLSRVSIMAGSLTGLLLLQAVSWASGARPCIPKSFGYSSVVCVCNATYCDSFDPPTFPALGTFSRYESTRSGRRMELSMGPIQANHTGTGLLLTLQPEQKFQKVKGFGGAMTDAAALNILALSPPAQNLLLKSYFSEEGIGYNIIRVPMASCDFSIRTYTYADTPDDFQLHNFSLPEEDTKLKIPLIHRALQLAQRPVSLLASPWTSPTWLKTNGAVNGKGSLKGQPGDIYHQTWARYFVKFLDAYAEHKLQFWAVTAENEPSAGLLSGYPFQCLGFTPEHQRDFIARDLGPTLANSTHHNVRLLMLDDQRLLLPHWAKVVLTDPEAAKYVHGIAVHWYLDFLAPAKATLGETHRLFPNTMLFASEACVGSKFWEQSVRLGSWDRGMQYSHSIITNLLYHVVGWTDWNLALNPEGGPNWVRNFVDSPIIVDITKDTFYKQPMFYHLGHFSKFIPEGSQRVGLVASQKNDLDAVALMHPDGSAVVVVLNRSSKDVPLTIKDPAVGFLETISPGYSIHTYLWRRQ
Chain of Cytochrome P450 1A2 (Homo sapiens) (P05177 whole entry, looked up): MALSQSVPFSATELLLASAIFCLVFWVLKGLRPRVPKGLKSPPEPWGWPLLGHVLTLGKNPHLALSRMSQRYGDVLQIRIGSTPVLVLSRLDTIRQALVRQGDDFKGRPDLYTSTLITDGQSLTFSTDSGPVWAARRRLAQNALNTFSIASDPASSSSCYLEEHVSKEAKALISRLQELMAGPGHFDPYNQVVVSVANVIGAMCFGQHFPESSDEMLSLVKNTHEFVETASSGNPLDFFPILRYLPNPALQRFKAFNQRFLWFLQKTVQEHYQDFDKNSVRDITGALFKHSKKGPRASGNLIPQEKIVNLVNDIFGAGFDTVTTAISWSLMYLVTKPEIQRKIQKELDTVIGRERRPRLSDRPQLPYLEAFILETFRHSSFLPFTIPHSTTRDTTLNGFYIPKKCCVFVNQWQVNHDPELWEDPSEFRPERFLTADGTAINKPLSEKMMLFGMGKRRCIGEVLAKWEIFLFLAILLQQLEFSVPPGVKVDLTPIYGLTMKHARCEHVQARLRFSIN
Chain of Cytochrome P450 2C9 (Homo sapiens) (P11712 whole entry, looked up): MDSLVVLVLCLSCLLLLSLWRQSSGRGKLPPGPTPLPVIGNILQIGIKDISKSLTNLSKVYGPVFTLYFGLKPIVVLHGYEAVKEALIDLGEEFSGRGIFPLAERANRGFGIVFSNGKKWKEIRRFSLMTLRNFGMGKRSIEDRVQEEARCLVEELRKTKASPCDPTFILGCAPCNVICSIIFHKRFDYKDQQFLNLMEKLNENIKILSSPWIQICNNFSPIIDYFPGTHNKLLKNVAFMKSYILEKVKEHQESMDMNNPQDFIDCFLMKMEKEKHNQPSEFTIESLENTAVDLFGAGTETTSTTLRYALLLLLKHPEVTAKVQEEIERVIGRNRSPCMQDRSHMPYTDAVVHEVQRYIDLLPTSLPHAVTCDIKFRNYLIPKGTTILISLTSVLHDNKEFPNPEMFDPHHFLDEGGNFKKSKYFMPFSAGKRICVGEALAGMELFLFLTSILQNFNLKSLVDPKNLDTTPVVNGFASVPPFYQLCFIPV

For the compound `COc1cc2c3cc1Oc1c(O)c(OC)cc4c1[C@@H](Cc1ccc(cc1)Oc1cc(ccc1O)C[C@H]3N(C)CC2)N(C)CC4`, the Potency in assay [1] is > 11.4 µM; in assay [5] it was > 46 µM; in assay [6], > 9.22 µM. For the same compound, the activity change, negative = inhibition was 5.28% in [2], -11.5% in assay [4] and 4.78% [at 11.4 µM] in [7]. Besides, the Potency entry in [3] was “inactive”. The result in [8] was inactive.
Turning to `CC1(C)N=C(N)N=C(N)N1c1cccc(C(=O)Nc2ccc(S(=O)(=O)F)cc2)c1`, the Potency in [1] was > 11.4 µM; in assay [5], > 46 µM; in assay [6] it was > 9.22 µM; in assay [10], 2 µM (active). In addition, the activity change, negative = inhibition in [2] is -0.165%; in assay [7], 7.01% [at 11.4 µM]. Besides, in [3], the Potency entry was “inactive”. Further, the activity, negative = inhibition in [9] was 9.13%. The compound was called inactive in assay [8].
In the case of `C[C@H](c1ccccc1)N1CCN([C@@H](C)c2ccccc2)CC1`, the Potency in assay [1] was > 11.4 µM; in assay [5], > 46 µM; in [6] it was > 9.22 µM; in assay [10], 0.0631 µM (active). Moreover, the activity change, negative = inhibition in assay [2] is -6.57%; in assay [3] it was -16% [at 2.29 µM]; in [7], 1.95% [at 11.4 µM]. The activity, negative = inhibition in assay [9] is -0.496%. Further, the compound was called inactive in assay [8].
On to `c1ccc2c([C@@H]3CCN(CCN4CCOCC4)C3)c[nH]c2c1`, for which the values for the Potency in assay [1], in assay [5] and in assay [6] were > 11.4 µM, > 46 µM and > 9.22 µM, respectively. The activity change, negative = inhibition is -11.8% in assay [2] and 3.19% [at 11.4 µM] in assay [7]. The Potency entry in assay [3] was “inactive”. For the same compound, the activity, negative = inhibition in [9] is 0.702%. The result in assay [8] was inactive.
Take `O=P(O)(O)c1ccccc1` (tested in a mixture with another compound): the Potency in [1] is > 11.4 µM. For the same compound, the results for the activity change, negative = inhibition in [2], in [4] and in assay [7] were 2.76%, 5.01% and 6.51% [at 11.4 µM], respectively. Also, the Potency entry in assay [3] is “inactive”. The activity, negative = inhibition in assay [9] was -0.661%. Also, the outcome in assay [8] was inactive.
As for `CC(C)CCC1(CCN)C(=O)NC(=O)NC1=O`, the Potency in assay [1] was > 11.4 µM; in assay [5] it was > 46 µM. The figures for the activity change, negative = inhibition in assay [2], in assay [4] and in assay [7] were 5.02%, 4.97% and -0.876% [at 11.4 µM], respectively. Besides, in assay [3], the Potency result was “inactive”. For the same compound, the activity, negative = inhibition in assay [9] is 1.34%. For the same compound, in assay [8], the result was inactive.
Take `NCCc1c[nH]c2ccc(OC(=O)C(=O)O)cc12`: the Potency was > 11.4 µM in assay [1], 2.51 µM (active) in assay [3] and > 46 µM in assay [5]. Also, the activity change, negative = inhibition in assay [2] was 9.07%; in [4], 6.17%; in assay [7], 8.58% [at 11.4 µM]. In [9], the activity, negative = inhibition is 10.1%. For the same compound, the result in assay [8] was inactive.
As for `[N-]=[N+]=NCC(=O)c1c[nH]c(=O)[nH]c1=O`, the Potency in assay [1] was > 11.4 µM; in assay [5], > 46 µM. Also, the activity change, negative = inhibition was 12.2% in assay [2], 0.1% [at 2.29 µM] in assay [3], 5.05% in assay [4] and 0.476% [at 11.4 µM] in assay [7]. Moreover, the activity, negative = inhibition in assay [9] is 1.86%. For the same compound, the compound was called inactive in assay [8].
Consider `C[C@@H](O)CN(CCN(C[C@@H](C)O)C[C@@H](C)O)C[C@@H](C)O.O=[N+]([O-])O.[Cu]`, for which the Potency in [1] was > 11.4 µM; in assay [3], 5.01 µM (active); in assay [6] it was > 9.22 µM; in assay [11] it was 0.794 µM (active); in [13], 0.398 µM (active). The figures for the activity change, negative = inhibition in assay [2], in assay [4] and in assay [7] were -0.101%, -2.32% and -3.67% [at 11.4 µM], respectively. Further, the activity, negative = inhibition in [9] was 2.41%. The compound was classed as inactive in assay [8]. The activity change, positive = activation in assay [12] was -36.8% [at 11.4 µM].
For `CN(CCC(=O)O)C1=Nc2ccc(Cl)cc2C(c2ccccc2)=[N+]([O-])C1`, the Potency is > 11.4 µM in [1], 0.0631 µM (active) in assay [3] and > 9.22 µM in assay [6]. Besides, the activity change, negative = inhibition is -5.9% in assay [2], 13.9% in assay [4] and 1.43% [at 11.4 µM] in assay [7]. Moreover, in assay [9], the activity, negative = inhibition was 1.77%. Besides, the compound was called inactive in assay [8].
On to `O=[As](O)(O)c1ccc(N=Nc2ccc([As](=O)(O)O)cc2)cc1`, for which the Potency in assay [1] was > 11.4 µM; in [6], > 9.22 µM. Further, the activity change, negative = inhibition in [2] was 2.76%; in assay [4] it was 2.59%; in assay [7], 2.69% [at 11.4 µM]. In assay [3], the Potency result was “inactive”. Also, the activity, negative = inhibition in assay [9] is 4.67%. The compound was classed as inactive in [8].
In the case of `N=C(N)n1cc(/C=N\N=C(N)N)cn1`, the Potency in [1] was > 11.4 µM; in [5], > 46 µM. The activity change, negative = inhibition is 8.06% in assay [2], 7.8% [at 2.29 µM] in assay [3], 8.05% in assay [4] and 6.38% [at 11.4 µM] in assay [7]. In addition, in [9], the activity, negative = inhibition is 9.59%. For the same compound, in assay [8], the compound was called inactive. Besides, the Potency entry in assay [10] is “inactive”.
Take `NCCP(=O)(O)O`: the figures for the Potency in assay [1] and in assay [5] were > 11.4 µM and > 46 µM, respectively. The activity change, negative = inhibition was 3.81% in assay [2], 9.11% in assay [4] and 3.4% [at 11.4 µM] in [7]. The Potency entry in assay [3] was “inactive”. Also, the activity, negative = inhibition in assay [9] is 10.6%. The outcome in [8] was inactive. For the same compound, the activation in [14] is 0.635%.
